High-throughput results (PubChem)
Pf growth 96h = P. falciparum growth inhibition at 96 hour, primary screen for plastid delayed-death inhibitors; Potency, µM (titrated, usually from 28.7 µM), for inactives: top-dose activity change, negative = inhibition, most hits filed as inhibitors; P. falciparum luciferase reporter growth, 96 h; hit rate 6.9% among 320,000; further: potency means the concentration at half of the fitted maximal effect; on the % scale 0 is the no-effect control and ±100 the full control effect
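Two parasite generations (96 h, 37 C, 5% CO2) of compound exposure in infected erythrocytes (0.05% parasitemia, 2% hematocrit). Luciferase-reporter P. falciparum; decreased luminescence indicates inhibited growth, aimed at apicoplast-acting delayed death.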
Cycloheximide cs = affects cycloheximide protein synthesis inhibition readout, counter-screen | cell reporter, cycloheximide protein synthesis inhibition counterscreen | max response, % | hit rate 12% among 300,000; in the data active means max response mostly above about 13%, no sharp cut-off; inactive means mostly below about 14%; further: read at 38.3 µM for the half of the compounds with a filed dose; 0% is about no effect
Shiga toxin inh = inhibitors of Shiga toxin in Vero cells; hit rate 9.2% among 290,000; Vero cells, Shiga toxin protein synthesis inhibition reporter; inhibition, % at 38.7 µM; in the data active means inhibition mostly above about 28%, no sharp cut-off; inactive means mostly below about 43%; further: 0% is about no effect
Pf growth 48h = inhibits P. falciparum growth in the first generation, 48 h. hit rate 5.9% among 310,000. P. falciparum luciferase growth in erythrocytes, 48 h. Potency, µM (top dose mostly 28.7 µM), for inactives: at the highest dose activity change, negative = inhibition, most hits filed as inhibitors; further: potency means the concentration at half of the fitted maximal effect; on the % scale 0 is the no-effect control and ±100 the full control effect
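Luciferase-expressing parasites in RBCs, 2% Hct / 0.1% parasitemia final; RPMI 1640 + 0.5% Albumax; 37 C, 5% CO2, one generation; luminescence read-out, lower signal = inhibition.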
HCMV inh = human cytomegalovirus inhibition. HFF cells, HCMV-luciferase reporter, 72 h; stronger effect = lower value. activity change, negative = inhibition, % at 57.5 µM. hit rate 4.5% among 410,000; in the data active means activity change below about -60%; inconclusive means no clear call, values can overlap the other calls; inactive means above about -39%; further: on the % scale 0 is the no-effect control and ±100 the full control effect
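Compounds were evaluated in HFFs infected with an HCMV luciferase reporter virus (MOI 1 PFU/cell). Luciferase in lysates collected 72 h post infection served as the replication measure.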
* hit, by the source's call; ? = inconclusive; / = no result given. Only some compounds are listed: those with a hit (about 20% of all), similar ones and a draw of the others. Unless noted, the call rests on the fitted dose curve; in most records, active means well fitted inhibition curve with a large enough effect; inconclusive means small, poorly fitted or top-dose-only effect, or another doubt; inactive means no such curve, though single readings can be large or run the other way.

SMILES | Pf growth 96h | Cycloheximide cs | Shiga toxin inh | Pf growth 48h | HCMV inh
CN(Cc1cnc2nc(N)nc(N)c2n1)c1ccc(C(=O)NC(CCC(=O)O)C(=O)O)c2ccccc12 (centres undefined) | / | / | / | / | -101*
CCC[C@H]1[C@@H](NC(=O)Nc2ccc(Cl)cc2)CC[C@@]23CCCN2C(=O)CCC[C@@H]13 | / | / | / | / | -14
O=c1cc(-c2ccco2)oc2ccc(Cl)cc12 | -4% | 1 | 28 | 40% | 12
COc1ccc(N2CCC(CNC(=O)Nc3cccc(OC)c3)C2)cc1 (centres undefined) | -27% | -1 | 15 | / | -14
COCCCn1c(SCc2ccccc2)nc2cc(OC)c(OC)cc2c1=N | ? | -4 | -3 | 13µM* | 42
COc1ccc(CNC(=O)[C@H](C)N2C(=O)N3CCc4c([nH]c5ccccc45)[C@@]3(C)C2=O)cc1OC | 8.3µM* | -2 | -12 | ? | ?
CCC/C(=N/NC(=O)c1ccccc1Cl)c1ccccc1 | -14% | 25 | 20 | 11% | ?
COc1cc(C(=O)CC2(O)C(=O)N(Cc3ccccc3Cl)c3ccccc32)cc(OC)c1OC (centres undefined) | / | / | / | / | -71*
CN(C)/C=C/C(=O)Oc1ccc(Cl)cc1Cl | 11% | 9 | 39 | 10% | -34
C[C@H]1[C@@H](NS(=O)(=O)c2ccc(F)cc2)CC[C@@]23CCCN2C(=O)CCC[C@@H]13 | / | / | / | / | 16
CC(C)=CC(=O)OCc1cc([N+](=O)[O-])cc2c1OCOC2 | 132% | 65* | 88* | 90% | 95
C=C(C)C(=O)Nc1cccc(C2=NOC3(C2)C[C@H](C(N)=O)N(C(=O)c2ccccc2C(=O)c2ccccc2)C3)c1 (some centres undefined) | 13µM* | -3 | 22 | ? | -13
C#CCN1c2ccccc2Sc2cccnc21 | 0.12µM* | -2 | 4 | 0.33µM* | -12
COc1ccc(N2CCN(c3csc4ccc(Cl)cc4c3=O)CC2)cc1 | / | / | / | / | 4
COc1ccc(C)cc1NC(=O)c1ccc2c(SCC(=O)O)c3c(nc2c1)CCCC3 | 8.3µM* | -2 | 4 | ? | 0
O=C(/C=C/c1ccc([N+](=O)[O-])cc1)c1ccccc(=O)c1O | / | / | / | / | -95*
Cc1cccc(C)c1Nc1c(-c2ccsc2)nc2cccc(C)n12 | / | / | / | / | -14
COc1ccccc1/C=N/NC(=O)c1ccc(N(C)S(=O)(=O)c2ccccc2)cc1 | -18% | -9 | -9 | 9% | -36
Cc1ccccc1CN1CCC(n2nccc2NC(=O)c2ccc3c(c2)OCO3)CC1 | 9.3µM* | 21 | 34* | 5% | -21
COC(=O)c1c(C(=O)OC)c(-c2cccc(Cl)c2)n2c1CS(=O)(=O)C2 | -19% | 7 | -16 | 0% | 25
CCOc1ccccc1C(=O)NCC(=O)NCC(C)(C)N1CCOCC1 | -1% | / | / | -12% | -34
CCCCOC(=O)c1ccc(NC(=O)c2cc(-c3ccccc3)on2)cc1 | / | / | / | / | -3
Cc1cc(/C=N/NC(=O)c2ccoc2C)cc(C)c1O | / | / | / | / | 82
O=C(OC(C(=O)NC1CCCC1)c1cccnc1)C1=Cc2ccccc2OC1 (centres undefined) | 45% | -4 | -22 | ? | 16
O=C(Nc1ccccc1O)C(c1ccccc1)c1ccccc1 | -2% | -5 | -5 | -11% | ?
SMILES | Pf growth 96h | Cycloheximide cs | Shiga toxin inh | Pf growth 48h | HCMV inh
Cc1cccc(NC(=O)CSc2nc3[nH]ncc3c(=O)n2-c2ccccc2)c1 | 7.4µM* | 3 | 10 | -8% | /
O=C(NN=C1C2CC3CC1CC(Cl)(C3)C2)c1ccccn1 | ? | 14* | 43 | 223% | -16
CC1CCCCC1NC(=O)c1cc2c(=O)n3ccccc3nc2n1C (centres undefined) | 2.3µM* | 1 | 23 | 0% | ?
O=C(NNC(=S)NC(=O)c1ccccc1)c1ccc([N+](=O)[O-])cc1 | ? | 9 | / | 13% | 22
CCOc1ccc(S(=O)(=O)N2CCC(C(=O)NCc3ccco3)CC2)cc1 | 56% | -2 | 2 | 9.3µM* | 30
CCN(CC)S(=O)(=O)c1ccc(-c2cn3ccccc3n2)cc1 | / | / | / | / | -18
COc1ccccc1CNC(=O)c1cc2cc3ccc(Cl)cc3nc2o1 | / | / | / | / | -3
Cc1nn(CC(=O)N(C)c2c(N)n(Cc3ccccc3)c(=O)[nH]c2=O)c(C)c1[N+](=O)[O-] | ? | / | / | 12% | 21
Cc1nn(-c2ccccc2)c(C)c1Cc1ccc(O)cc1 | 47% | 26* | 77* | 43% | /
Cc1ccc(NC(=O)CN2CCN(C3CCCCC3)C(=O)C2=O)cc1 | / | / | / | / | 14
CC1Oc2ccccc2N(CC(=O)NCc2cccs2)C1=O (centres undefined) | -11% | 19* | 31* | 82% | 44
COc1ccccc1N(CN1C(=O)c2ccccc2C1=O)C(=O)c1cccc(C)c1 | -30% | -9 | -8 | 2% | ?
Cc1ccc2nc(NC(=O)CSCC(=O)OCC(=O)c3ccccc3)sc2c1 | ? | 18* | 15 | ? | -28
O=C(CCc1ccc(Oc2cc([N+](=O)[O-])cc([N+](=O)[O-])c2)cc1)N1CCCCC1 | ? | 10 | 20 | 12µM* | -22
O=C(CC1C(=O)NCCN1Cc1ccc(-c2ccccc2)cc1)NCCCn1ccnc1 (centres undefined) | -17% | 2 | 7 | -18% | ?
O=C(NCc1ccccc1)C1=C[C@H](c2ccc(Br)cc2)C[C@H](OCCCCO)O1 | / | / | / | / | 25
CCOc1ccc(NC(=O)Cn2c(=O)n(Cc3ccccc3)c(=O)c3c4c(sc32)CN(C(C)=O)CC4)cc1 | / | / | / | / | 11
C#CCOCCOCCOCCNc1nc(N2CCN(C(=O)[C@H](CCC(=O)O)n3cc(C(N)CO)nn3)CC2)nc(N2CCN(C(=O)[C@H](Cc3ccc(O)cc3)n3cc(C(N)CC(C)C)nn3)CC2)n1 (some centres undefined) | 44% | 1 | -12 | 44% | /
Fc1ccccc1NC(=S)NCCc1ccc(Cl)cc1 | ? | 53* | 74* | ? | 20
Cc1cnc(NC(=O)CCCc2nc3ccccc3s2)s1 | 35% | 4 | 14 | -13% | -101*
Nc1nc(CN2CCN(c3ccccc3F)CC2)nc(Nc2ccc3c(c2)OCCO3)n1 | ? | -4 | -16 | ? | -16
CCOC(=O)C1(CCOc2ccccc2)CCN(Cc2cccc(-n3cccn3)c2)CC1 | 10µM* | -5 | 1 | ? | -39
CC1=CC(=C2C=CC(=O)C=C2)C=C(C)N1C | 1.9µM* | -2 | -8 | 7.4µM* | 36
NS(=O)(=O)c1ccc(Nc2nc(-c3ccc(O)cc3)cs2)cc1 | 20% | 2 | 17 | -2% | ?
COc1ccccc1-c1cc(C(=O)NCCc2ccccc2)no1 | / | 54* | 147* | / | 92
COc1ccc(CNC(=O)N[C@@H](Cc2c[nH]c3ccccc23)C(=O)O)cc1 | 20% | -4 | -3 | 38% | 19
CSc1nnc2n(C)c3c(c(=O)n12)C1(CCCC1)Cc1ccccc1-3 | 10µM* | 1 | -8 | ? | 30
